Bioassay records as filed in PubChem.
An excerpt weighted towards active compounds, which were near 6.7% of everything screened.
SW480 rereplic = inducers of DNA re-replication in SW480 colon cancer cells; SW480 DNA re-replication, Hoechst DNA content imaging, 48 h; Potency, µM (top dose mostly 46.1 µM), most hits filed as activators; hit rate 1.8% among 340,000; AID 624297; also: nearly all actives have a fitted effect of over 55% in size
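Per well, 250 cells were exposed to pinned compound for 48 hr. Nuclear DNA was visualised with Hoechst (40 min, 37 C) and total object intensity recorded by fluorescence scanning.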
MCF10A rerep = inducers of DNA re-replication in MCF 10A breast cells | MCF 10A DNA re-replication, Hoechst nuclear intensity, 48 h | Potency, µM (doses to about 46.1 µM), actives largely listed as activators | hit rate 2.9% among 350,000; also: nearly all actives have a fitted effect of over 50% in size
KB-3-1 cytotox = kills parental KB-3-1 adenocarcinoma cells | KB-3-1 viability, CellTiter-Glo ATP luminescence, 72 h | AID 1347075 | Potency, µM (highest dose often 46.1 µM), actives largely listed as cytotoxic | hit rate 1.4% among 400,000; also: nearly all actives have a fitted effect of over 60% in size
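Cytotoxicity measured as CellTiter-Glo luminescence after 72 h at 37 C. Compound titrations were pinned onto drug-naive KB-3-1 parental adenocarcinoma cells grown in DMEM with 10% FBS, and normalized data fitted to concentration-response curves.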
KB-V1 cytotox = kills drug-selected multidrug resistant KB-V1 cells | KB-V1 MDR cells viability, CellTiter-Glo, 72 h | Potency, µM (top dose mostly 46.1 µM), actives largely listed as cytotoxic | hit rate 3.4% among 400,000; also: nearly all actives have a fitted effect of over 60% in size
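In this primary screen, KB-V1 cells overexpressing P-gp are incubated with library compounds (lowest to highest concentration) for 72 h at 37 degrees C before a luminescent ATP viability read.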
PINK1 modulator = PINK1 expression modulation; PINK1 immunofluorescence, high-content cytometry, 24 h; Potency, µM (top dose mostly 76.6 µM), actives largely listed as activators; hit rate 0.2% among 410,000; active = well fitted activation curve with a large enough effect; inconclusive = small, poorly fitted or top-dose-only effect; cell line not stated here; also: nearly all actives have a fitted effect of over 65% in size
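Fluorescence from anti-PINK1 antibody, together with nuclear and cell stains, was scanned on a laser-scanning cytometer. Before staining, stable-line cells were incubated 24 hours with compounds at 5 concentrations; primary antibody 12 h at 10 degrees C.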
Each line names hits and unclear results; the compound was inactive in the other large screens; ! = repeats disagree. Unless noted, calls follow the shape of the dose curve; as a rule, active = well fitted curve in the direction sought with a large enough effect; inconclusive = small, poorly fitted or top-dose-only effect, or another doubt; inactive = no such curve, though single readings can be large; an effect the other way counts as inactive or inconclusive.

c1ccc2c(c1)cc1ccc3cccc4ccc2c1c34	SW480 rereplic 21µM, MCF10A rerep inconclusive
Cc1cccc(C(=O)NCCC(=O)NCc2ccccc2F)c1	MCF10A rerep inconclusive
CCCNS(=O)(=O)c1ccc(OCC(=O)N2CCN(Cc3ccccc3)CC2)cc1	KB-3-1 cytotox inconclusive, KB-V1 cytotox 8.2µM
CNC(=O)Oc1ccccc1C(=O)Nc1ccccc1	none (no result: KB-3-1 cytotox, KB-V1 cytotox, PINK1 modulator)
O=C1c2ccccc2-c2cccc3cccc1c23	none
CC(C)CCNC(=O)c1c(N)n(CC2CCCO2)c2nc3ccccc3nc12 (stereo unspecified)	SW480 rereplic 5.17µM, MCF10A rerep 2.31µM, KB-3-1 cytotox inconclusive, KB-V1 cytotox inconclusive
CCCCn1c(=O)c(C(=O)NCc2ccc(Cl)cc2)c(O)c2ccccc21	SW480 rereplic inconclusive, MCF10A rerep inconclusive, PINK1 modulator inconclusive
CN(C(=O)CN1CC=C(c2ccccc2)CC1)c1c(N)n(Cc2ccccc2)c(=O)[nH]c1=O	none
CCN(C(=O)COC(=O)c1cc(C)n(C2CC2)c1C)c1ccccc1	MCF10A rerep inconclusive, KB-V1 cytotox 2.6µM
CC12CC[C@H]3[C@@H](CCC4(O)C[C@H](O)CCC34/C=N/NC(=O)c3ccccc3Cl)C1(O)CCC2C1=CC(=O)OC1 (stereo partly specified)	none
C[C@]12CCC3C(CC[C@H]4C[C@H](O)CC[C@]34C)C1CC(=O)[C@@H]2O (stereo partly specified)	none
CCCCCCCCCC(CC)c1ccc(S(=O)(=O)O)cc1 (stereo unspecified)	SW480 rereplic inconclusive (no result: KB-3-1 cytotox, KB-V1 cytotox, PINK1 modulator)
c1ccc(-c2cc(-c3ccccc3)[n+](-c3ccccc3)c(-c3ccccc3)c2)cc1	KB-3-1 cytotox 4.61µM, PINK1 modulator inconclusive
Cc1ccc(Cl)c(O)c1	none (no result: KB-3-1 cytotox, KB-V1 cytotox, PINK1 modulator)
Cc1ccc(-c2cc(-c3ccccc3)cc(-c3ccccc3)[n+]2-c2ccccc2)cc1	MCF10A rerep 23.1µM, KB-3-1 cytotox inconclusive, PINK1 modulator inconclusive
O=c1[nH]c(CN2CC=C(c3ccccc3)CC2)nc2cc(C(F)(F)F)ccc12	MCF10A rerep 15µM, KB-V1 cytotox inconclusive
CC(=O)O[C@@H]1/C=C/[C@](C)(O)C[C@@H](C)C/C=C/[C@H]2[C@@H]3O[C@]3(C)[C@@H](C)[C@H]3[C@H](Cc4ccccc4)NC(=O)[C@@]312	SW480 rereplic 2.59µM, MCF10A rerep 1.46µM
CC(C)(C)NS(=O)(=O)c1ccc(OCC(=O)N2CCN(Cc3ccccc3)CC2)cc1	KB-V1 cytotox inconclusive
Oc1ccccc1/C=N/[n+]1ccccc1	none
C[n+]1c(-c2ccccc2)cc(-c2ccc(Cl)cc2)cc1-c1ccccc1	SW480 rereplic inconclusive, KB-3-1 cytotox inconclusive
CC(C)(O)C(Cl)(Cl)Cl	none (no result: KB-3-1 cytotox, KB-V1 cytotox, PINK1 modulator)
CCCCn1c(=O)c(C(=O)NCCc2ccccc2)c(O)c2ccccc21	MCF10A rerep 18µM, PINK1 modulator inconclusive
O=C1NC(=O)C(=Cc2ccc(SC3CCCCC3)o2)C(=O)N1	SW480 rereplic inconclusive, MCF10A rerep 21µM
C=CCn1c(O)c(C(CC)=Nc2cc(OC)ccc2OC)c(=O)[nH]c1=O	KB-V1 cytotox inconclusive
CCCCCn1c(=O)c(C(=O)NCc2ccncc2)c(O)c2ccccc21	SW480 rereplic inconclusive, MCF10A rerep inconclusive, KB-3-1 cytotox 5.8µM, KB-V1 cytotox 2.6µM
Nc1nc(F)nc2c1ncn2[C@@H]1O[C@H](CO)[C@@H](O)[C@H]1O	SW480 rereplic inconclusive, MCF10A rerep 4.11µM!, KB-3-1 cytotox 1.16µM, KB-V1 cytotox 1.46µM
O=C(c1ccc(N2CCCCCC2)c([N+](=O)[O-])c1)N1CCC2(CC1)OCCO2	MCF10A rerep 23.1µM, KB-V1 cytotox inconclusive
Cc1cc(C)cc(-n2c(/C=C/c3cccc(F)c3)nc3ccccc3c2=O)c1	KB-V1 cytotox inconclusive (no result: SW480 rereplic, MCF10A rerep)
OCCN1CCN(CCCN2c3ccccc3Sc3ccc(C(F)(F)F)cc32)CC1	SW480 rereplic inconclusive, MCF10A rerep 23µM!, KB-V1 cytotox inconclusive
C[C@H]1CCC/C=C/[C@@H]2C[C@H](O)C[C@H]2[C@@H](O)/C=C/C(=O)O1	SW480 rereplic inconclusive, KB-3-1 cytotox 0.18µM, KB-V1 cytotox 0.18µM
O=Cc1cn(Cc2ccc([N+](=O)[O-])cc2)c2ccccc12	SW480 rereplic inconclusive, MCF10A rerep 18.4µM, KB-3-1 cytotox 6.51µM, KB-V1 cytotox inconclusive
O=C(COc1ccc(Br)cc1)N1CCN(Cc2ccc3c(c2)OCO3)CC1	none
C[C@]12CC[C@H]3[C@@H](CC[C@]4(O)C[C@@H](O)CC[C@]34C=O)[C@@]1(O)CC[C@@H]2C1=CC(=O)OC1	SW480 rereplic 2.59µM, MCF10A rerep inconclusive, KB-3-1 cytotox 0.517µM, KB-V1 cytotox 0.92µM
O=c1[nH]c(CN2CC=C(c3ccccc3)CC2)nc2scc(-c3ccccc3)c12	MCF10A rerep 18µM, KB-3-1 cytotox inconclusive, KB-V1 cytotox inconclusive
Cc1cccc(-n2c(/C=C/c3ccc([N+](=O)[O-])o3)nc3ccccc3c2=O)c1	SW480 rereplic 6.5µM, MCF10A rerep 2.3µM, KB-3-1 cytotox 10µM, KB-V1 cytotox 10µM
O=c1c2ccccc2nc(/C=C\c2ccccc2F)n1-c1ccc(O)cc1	none (no result: SW480 rereplic, MCF10A rerep)
Cc1c(C(=O)O)cc(-c2ccccc2)n1Cc1ccccc1	none
C[C@H]1[C@H](OC(=O)CCC(=O)NCc2ccc(C(=O)O)cc2)O[C@@H]2O[C@@]3(C)CC[C@H]4[C@H](C)CC[C@@H]1C24OO3	SW480 rereplic inconclusive, MCF10A rerep inconclusive, KB-3-1 cytotox 8.2µM, KB-V1 cytotox 15µM
